The results in this text go back to PubChem BioAssay (EPA / NIEHS).

Experiment [1] concerns TTR (gene 7276). As to the kind of experiment: CCTE_GLTED_hTTR_0.125uM: CCTE's human Transthyretin (hTTR) Inhibition Assay, with 0.125uM TTR, Great Lakes Toxicology and Ecology Division (GLTED) Lab (AID 2284431).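 Also: hits lower the fluorescence signal relative to DMSO baseline.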 In short, it runs like this:
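Cell-free displacement of ANSA probe from 0.125uM TTR after 2 h incubation with chemical. Fluorescence read at 380 nm excitation/475 nm emission; loss of signal relative to DMSO indicates T4-site displacement.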

In experiment [2] the test system is SRY-box transcription factor 17 (SOX17) Protein Expression, Deisenroth Lab, SOX17 (gene 64321). Put plainly: CCTE_Deisenroth_DEVTOX-GLR_Endo_SOX17: CCTE's DevTox GLR-Endo Assay Evaluation of SRY-box transcription factor 17 (SOX17) Protein Expression, Deisenroth Lab (AID 2284413). In short, it runs like this:
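RUES2-GLR human pluripotent cells were differentiated toward endoderm for 48 h and received two compound doses 24 h apart (1 nM - 200 uM, 10 points). High-content imaging of fixed cells gave the percent SOX17+ cells per cell count, expressed as percent change versus 0.2% DMSO.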

Experiment [3] has as its system Brachyury (BRA) Protein Expression, TBXT (gene 6862). As to the kind of experiment: CCTE_Deisenroth_DEVTOX-GLR_Endo_BRA: CCTE's DevTox GLR-Endo Assay Evaluation of Brachyury (BRA) Protein Expression, Deisenroth Lab (AID 2284417). In short, it runs like this: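 Percent BRA+ (mesoderm) RUES2-GLR cells after 48 h differentiation with two exposures, 1 nM - 200 uM; 0.2% DMSO control subtracted.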

Experiment [4] can be described thus: CCTE_Deisenroth_DEVTOX-GLR_Endo_CellCount: Viability Assessment in CCTE's DevTox GLR-Endo Assay, Deisenroth Lab (AID 2284420). A digest of the protocol: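 RUES2-GLR pluripotent cells seeded 24 h, then differentiated 48 h in defined media with two chemical exposures 24 h apart. Nuclei counted by high-content imaging; 10-point 1 nM–200 uM series; percent change versus 0.2% DMSO.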

The subject of experiment [5] is SRY-box transcription factor 17 (SOX17) Protein Expression, Deisenroth Lab, SOX17 (gene 64321). As to the kind of experiment: CCTE_Deisenroth_DEVTOX-GLR_Pluri_SOX17: CCTE's DevTox GLR-Pluri Assay Evaluation of SRY-box transcription factor 17 (SOX17) Protein Expression, Deisenroth Lab (AID 2284427; active = hit-call score of the fitted dose curve at least 0.9, where 1 is the maximum). In short, it runs like this: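 RUES2-GLR pluripotent cells were induced toward endoderm over 48 h and received two compound doses 24 h apart, in a 10-point series from 1 nM to 200 uM. The percentage of SOX17+ cells among total cells was measured by high-content imaging and reported minus the 0.2% DMSO control.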

The subject of experiment [6] is SRY-box transcription factor 2 (SOX2) Protein Expression, Deisenroth Lab, SOX2 (gene 6657). As to the kind of experiment: CCTE_Deisenroth_DEVTOX-GLR_Pluri_SOX2: CCTE's DevTox GLR-Pluri Assay Evaluation of SRY-box transcription factor 2 (SOX2) Protein Expression, Deisenroth Lab (AID 2284428). In short, it runs like this:
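RUES2-GLR human pluripotent cells, two exposures 24 h apart over 48 h differentiation; 10-point series 1 nM - 200 uM. High-content imaging gives SOX2+ cells divided by cell count, reported as percent change versus 0.2% DMSO.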

The test system of experiment [7] is Brachyury (BRA) Protein Expression, Deisenroth Lab, TBXT (gene 6862). Put plainly: CCTE_Deisenroth_DEVTOX-GLR_Pluri_BRA: CCTE's DevTox GLR-Pluri Assay Evaluation of Brachyury (BRA) Protein Expression, Deisenroth Lab (AID 2284429; active = hit-call score of the fitted dose curve at least 0.9, where 1 is the maximum). In short, it runs like this:
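RUES2-GLR human pluripotent cells differentiated 48 hours with two chemical exposures 24 hours apart, 10-point series 1 nM–200 uM. Fixed, nuclear-stained, imaged; endpoint is percent BRA+ cells minus 0.2% DMSO control.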

Experiment [8] can be described thus: CCTE_Deisenroth_DEVTOX-GLR_Pluri_CellCount: Viability Assessment in CCTE's DevTox GLR-Pluri Assay Evaluation of Total Cell Counts, Deisenroth Lab (AID 2284430). On the procedure:
CCTE_Deisenroth_DEVTOX-GLR_Pluri assay is a cell-based, multiplex-readout assay that uses RUES2-GLR, a human pluripotent cell line, with measurements taken at 48 hours after chemical dosing in a 384-well microplateCCTE_Deisenroth_DEVTOX-GLR_Pluri_CellCount is 1 of 4 assay components calculated from the CCTE_Deisenroth_DEVTOX-GLR_Pluri assay and it measures cell count. Using fluorescent nuclei staining, gain-of-signal activity can be used to understand changes in cell viability with fluorescent microscopy. It is designed to make measurements of nuclei counts as a surrogate for cell number, as detected with optical fluorescence microscopy by Perkin Elmer Harmony nuclei detection algorithm. To generalize the intended target to other relatable targets, this assay component is annotated to the cell cycle intended target family, where the subfamily is cytotoxicity.Data from the assay component CCTE_Deisenroth_DEVTOX-GLR_Pluri_CellCount was analyzed as 1 assay endpoint. The endpoint the percent change in the cell count relative to the 0.2% DMSO control in the CCTE_Deisenroth_DEVTOX-GLR_Pluri assay. Furthermore, this assay endpoint can be referred to as a primary readout, because this assay has produced multiple assay endpoints where this one serves as a measure of cytotoxicity.
All assay protocols are aligned to the DevTox GLR-Endo assay workflow. Cells are seeded into 384-well microplates for 24 hours prior to initiating differentiation in defined media for a total duration of 48 hours. A total of two chemical exposures are administered in 24-hour intervals during the 48-hour differentiation period. At the assay termination point, cells are fixed and stained with a fluorescent dye demarcating the nucleus. High-content imaging is used to acquire brightfield and fluorescent channel images across 5 fields per well. Cell identification and mean biomarker fluorescence intensities are calculated with image analysis software to determine the total cell counts for viability assessment and the biomarker expression frequency for each lineage-dependent assay. A typical experimental design tests a 10-point concentration series (1 nM - 200 uM) for 28 compounds in single technical replicate. Assay plate controls include non-differentiated pluripotent cells (baseline control), lineage-specific differentiated cells (differentiation control), and DMSO solvent exposed differentiated cells (solvent control). Experiments typically comprise a minimum of four experimental replicates (n=4).

As a reminder, the AC50 is the concentration at which the activity in the assay is half-maximal.

Inconclusive results are not listed. Calls of active or inactive are those of the source. The calls were made as follows, unless noted: active = hit-call score of the fitted dose curve at least 0.9, where 1 is the maximum; inactive = score below 0.9.

Consider `Cc1cccc(Nc2cc(Cl)nc(SCC(=O)O)n2)c1C`, for which the concentration at half-maximal activity (AC50) in experiment [1] is 3.12 µM (active).

As to `O=c1[nH]cc(F)c(=O)[nH]1`, the AC50 in experiment [2] was 9.06 µM (active); in experiment [3] it was 20.3 µM (active); in experiment [4], 5.89 µM (active); in experiment [5], 7.95 µM (active); in experiment [6] it was 7.1 µM (active); in experiment [7] it was 7.54 µM (active). For the same compound, in experiment [8], the AC50 is 8.12 µM (active).

Take `CC1=C(/C=C/C(C)=C/C=C/C(C)=C/CO)C(C)(C)CCC1`: the AC50 is 33.6 µM (active) in experiment [2]; 66 µM (active) in experiment [3]; 34.7 µM (active) in experiment [4]; 39.3 µM (active) in experiment [5]; 19.8 µM (active) in experiment [6]; 26.8 µM (active) in experiment [7]. Further, the AC50 in experiment [8] was 29.4 µM (active).

Take `Oc1ccc2ccccc2c1N=Nc1ccccc1`: in experiment [1], the AC50 was 1.37 µM (active).

With `Cc1ccc(C)c(O)c1C`, the AC50 in experiment [1] is 21.9 µM (active).

As for `COc1ccc2c(c1)c(CC(=O)O)c(C)n2C(=O)c1ccc(Cl)cc1`, the AC50 in experiment [2] is 16 µM (active); in experiment [3] it was 12.5 µM (active); in experiment [4], 10.1 µM (active); in experiment [5] it was 2.61 µM (active); in experiment [6], 6.52 µM (active); in experiment [7], 6.56 µM (active). The AC50 in experiment [8] is 4.99 µM (active); in experiment [1], 1.93 µM (active).

As to `Cc1c(C(=O)O)c(O)cc2c1C(=O)c1c(O)c([C@@H]3O[C@H](CO)[C@@H](O)[C@H](O)[C@H]3O)c(O)c(O)c1C2=O`, in experiment [1], the AC50 is 10.1 µM (active).

For the compound `C=CCc1ccc(O)c(OC)c1`, in experiment [1], the AC50 is 26.1 µM (active).

For `C[C@]12C=CC(=O)C=C1CC[C@@H]1[C@@H]2C(=O)C[C@@]2(C)[C@H]1CC[C@]2(O)C(=O)CO`, the result in experiment [1] was inactive.

Regarding `CCCCC(CC)COC(=O)CC(C(=O)OCC(CC)CCCC)S(=O)(=O)O` (stereo not given), in experiment [1], the AC50 is 1.62 µM (active).

As for `COc1cc(S(=O)(=O)O)c(C)cc1N=Nc1c(O)ccc2cc(S(=O)(=O)O)ccc12`, in experiment [1], the AC50 was 30.8 µM (active).
